Screening results (PubChem BioAssay)
Rows were chosen to be rich in hits. Some 12% of all compounds tested hit in one or more screens of this group.
BAZ2B inh – inhibitors of human BAZ2B bromodomain; Potency, µM (doses to about 114 µM), hits mostly inhibitors; Q9UIF8; AlphaScreen BAZ2B-H3K14Ac peptide displacement; hit rate 4.4% among 360,000; note: nearly all actives have a fitted effect of over 60% in size
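Inhibition is scored as reduced AlphaScreen emission. The BAZ2B/b-H3(5-23)K14Ac complex (50 nM each) in PBS pH 7.4, 0.01% Tween-20 meets compound (up to 110 uM) for 30 min at RT before bead addition.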
HP1b chromo inh – inhibitors of HP1-beta chromodomain binding to methylated histone tails; P83916; AlphaScreen HP1-beta / biotin-H3K9me3 peptide binding; Potency, µM (series often up to 114 µM), usual class: inhibitors; hit rate 0.56% among 390,000; note: nearly all actives have a fitted effect of over 70% in size
Target sequence (P83916 whole entry, looked up): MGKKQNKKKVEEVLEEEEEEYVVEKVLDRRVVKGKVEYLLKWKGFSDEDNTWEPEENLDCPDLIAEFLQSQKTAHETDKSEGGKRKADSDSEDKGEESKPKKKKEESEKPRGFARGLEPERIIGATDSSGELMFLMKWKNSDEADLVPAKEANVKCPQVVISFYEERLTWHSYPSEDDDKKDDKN
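AlphaScreen: HP1-beta (50 nM) preformed 30 min with biotin-H3(1-18)K9me3 peptide (50 nM) in PBS pH 7.4, 0.01% Tween-20. Compound added for 30 min at RT, then streptavidin donor/nickel chelate acceptor beads (10 ug/mL) for 30 min.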
L3MBTL1 inh – L3MBTL1 (human) inhibition; AlphaScreen L3MBTL1–H3K9me1 peptide binding; Potency, µM (series often up to 57.1 µM), actives largely listed as inhibitors; hit rate 0.66% among 230,000; AID 485360; note: nearly all actives have a fitted effect of over 60% in size
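AlphaScreen assay: L3MBTL1 (50 nM final) was preincubated 30 min at room temperature with biotinylated H3(1-15)K9me1 peptide (75 nM final), then 30 min with library compounds; streptavidin donor and nickel chelate acceptor beads (10 ug/mL final) added, 30 min dark.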
JMJD2A Tudor – inhibitors of human JMJD2A Tudor domain; AID 504339; AlphaScreen JMJD2A-Tudor / H3K4me3 peptide binding; hit rate 4.4% among 390,000; Potency, µM (highest dose often 114 µM), actives largely listed as inhibitors; O75164; note: nearly all actives have a fitted effect of over 50% in size
G9a block – inhibitors of human histone lysine methyltransferase G9a. Q96KQ7. G9a H3K9 monomethylation, AlphaScreen, 2 h. Potency, µM (highest dose often 102 µM), usual class: inhibitors. hit rate 8.8% among 350,000. AID 504332; note: nearly all actives have a fitted effect of over 75% in size
Target sequence (Q96KQ7 913-1193 limits assumed): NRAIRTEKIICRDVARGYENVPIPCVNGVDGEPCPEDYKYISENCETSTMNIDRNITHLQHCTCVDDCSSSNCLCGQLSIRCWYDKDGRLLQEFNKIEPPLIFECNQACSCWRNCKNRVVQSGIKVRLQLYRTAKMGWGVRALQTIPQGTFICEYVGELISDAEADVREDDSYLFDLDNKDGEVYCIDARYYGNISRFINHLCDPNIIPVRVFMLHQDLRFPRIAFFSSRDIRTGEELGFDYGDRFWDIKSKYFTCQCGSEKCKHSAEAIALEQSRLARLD
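Compounds were preincubated with 20 nM G9a for 15 min, after which biotinylated H3K9 peptide (500 nM) and SAM (20 uM) started a 2 h room-temperature reaction. Monomethylated product was quantified by antibody-based AlphaScreen chemiluminescence.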
Sfp inh – Sfp phosphopantetheinyl transferase inhibition; Potency, µM, most hits filed as inhibitors; hit rate 3.5% among 310,000; Biochemical Sfp PPTase activity, qHTS; Q9F4F7;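 note: the enzyme is Sfp with the accession as filed and its product quenches rhodamine fluorescence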
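After 15 min at room temperature with compound, 15 nM Sfp received 5 uM rhodamine-CoA plus 12.5 uM BHQ-2-ybbR (50 mM Hepes pH 7.6, 10 mM MgCl2). Rate came from the fluorescence difference over 30 min, ex 525/em 598 nm.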
Hits are given with their value; – = inactive; ? = inconclusive; · = no result given; [ ] = remark or other dose. Calls come from the whole dose curve; as a rule, active = well fitted curve in the direction sought with a large enough effect; inconclusive = small, poorly fitted or top-dose-only effect, or another doubt; inactive = no such curve, though single readings can be large; an effect the other way counts as inactive or inconclusive.

SMILES	BAZ2B inh	HP1b chromo inh	L3MBTL1 inh	JMJD2A Tudor	G9a block	Sfp inh
CCc1c(C(=O)Nc2ccccc2)c(C)[nH]c(=S)c1C#N	–	?	·	7.1µM	1.6µM	56µM
O=c1c2ccccc2c(C=Nc2ccc(Cl)cn2)c(O)n1-c1cc(Cl)ccc1N1CCOCC1	–	–	–	–	–	–
CCOc1c(Cl)cc(CNCc2ccccn2)cc1OC	56µM	–	–	–	40µM	–
COc1cc(C=C2C(=O)c3ccccc3C2=O)ccc1O	?	–	?	?	–	–
O=C(N/N=C/c1ccc(O)cc1)c1cccc(N/N=C/c2ccc(O)cc2)c1	–	–	–	–[11.4 µM]	10µM	–
Cc1ccc(/C=N/n2c(-c3ccco3)n[nH]c2=S)cc1	?	56µM	–	10µM	0.63µM	–
O=C(CN(Cc1ccccc1)C(=O)CCC(=O)Nc1ccccn1)NCc1ccc(F)cc1	–	–	·	–	–	–
COC(=O)c1cc(NC(=O)c2ccc([N+](=O)[O-])cc2)c(=O)oc1C	–	–	–	–	?	–
O=C(Nc1ccc(F)c(F)c1)C1CCCN1S(=O)(=O)c1cccc2nsnc12 (stereo not given)	–	–	·	–	–	·
COc1cccc(C(=O)N2CCN(Cc3cc(Br)ccc3OC)CC2)c1	28.2µM	?	–	7.94µM	22.4µM	–
O=C(NCc1ccco1)c1ccccc1-c1ccccc1	–	–	·	–	–	–
O=C(NCCN1CCOCC1)c1ccc2c(c1)N(Cc1c(F)cccc1Cl)C(=O)c1ccccc1S2	–	–	·	–	?	–
COc1cc(/C=c2\sc3nc(-c4ccncc4)nn3c2=O)ccc1OC(C)=O	–	·	–	·	?	–
Nc1c(Cl)ncnc1N/N=C/c1ccc2ccccc2n1	13µM	–	?	89µM	?	–
O=C1CCc2cc(S(=O)(=O)Nc3cccc(F)c3)ccc2N1	·	·	·	–	·	·
CC(=O)OC[C@H]1O[C@@H](ON=C(C)C)[C@H](OC(C)=O)[C@@H](OC(C)=O)[C@H]1OC(C)=O	·	·	·	·	·	–
CCCn1c(N)c(N2CCCCC2)c(=O)n(CC(=O)Nc2ccccc2C(F)(F)F)c1=O	·	–	–	–	·	·
CCCn1c(C(CO)Nc2nc(-c3cccc(Br)c3)cs2)nc2ccccc21 (stereo not given)	?	–	–	?	44.7µM	–
Cc1ccc(-c2ccc(CCC(=O)O)o2)cc1	–	–	–	?	?	44.7µM
Cc1nnc(NC(=O)CC23CC4CC(CC(C4)C2)C3)s1	–	–	–	–	–	–
COCCNC(=O)COc1ccc(OCCNC[C@H](O)COc2ccccc2)cc1	·	·	·	·	–	–
CC(=O)c1ccc(NC(=O)CSc2nnc(N)s2)cc1	?	–	·	–	–	·
COc1ccc(OC)c(CN2CCSCC2)c1	?	?	–	1.78µM	11.2µM	–
Cc1nc2ccn(Cc3ccccc3)c(=O)c2cc1C(=O)Nc1ccc(F)cc1Cl	–	–	·	–	–	·
Cc1cccn2c(=O)c(C(=O)N3CCN(c4ccccc4)CC3)cnc12	–	–	·	–	–	·
SMILES	BAZ2B inh	HP1b chromo inh	L3MBTL1 inh	JMJD2A Tudor	G9a block	Sfp inh
COC(=O)c1sccc1NC(=S)Nc1ccccc1	–	–	–	–	50µM	–
C#CCOCCOCCOCCNc1nc(N2CCN(C(=O)Cn3cc(CCO)nn3)CC2)nc(N2CCN(C(=O)[C@H]([C@@H](C)O)n3cc(CCCCN)nn3)CC2)n1	–	–	–	–	79µM	–
CCc1ccc(CCC(=O)Nc2nc(CC(C)=O)ns2)o1	–	–	–	?	70.8µM	?
Cc1ccccc1NC(=S)N(CCCN1CCOCC1)Cc1ccccn1	–	–	–	3.5µM	–	–
CCCn1c(-c2ccc(F)cc2)nc2c(NCCCN3CCOCC3)nc(C)nc21	·	·	·	·	·	–
O=C(CN(Cc1ccco1)Cc1ccco1)Nc1cc(S(=O)(=O)N2CCCCC2)ccc1Cl	–	–	–	–	–[2.33 µM]	·
CCn1c(C)c(C(C)=O)c(N2CCN(c3ccccc3)CC2)nc1=S	–	–	·	–	–	56.2µM
O=c1[nH]c(N/N=C/c2ccc(O)cc2)nc2ccccc12	–	–	–	–	?	–
O=c1[nH]c2ccc(S(=O)(=O)Nc3ccccc3O)cc2[nH]1	–	–	–	–	2.2µM	–
O=C(Cn1cc(S(=O)(=O)Cc2cccc(F)c2)c2ccccc21)N1CCOCC1	–	–	·	–	·	56.2µM
CCOc1ccccc1CN(CCc1ccc2c(c1)OCO2)Cc1cccc(OC)c1OC	50µM	?	·	4.5µM	2.5µM	·
COc1cc(C(C2=C(O)CC(C)(C)CC2=O)C2C(=O)CC(C)(C)CC2=O)cc(OC)c1OC (stereo not given)	?	–	·	–	?	50.1µM
CCN1CCN(Cc2c(O)ccc3cc(-c4ccc(OC)cc4)c(=O)oc23)CC1	–	–	·	–	–	·
CCC(=O)Nc1ccc(S(=O)(=O)Nc2cccc(C)c2)cc1OC	–	–	·	–	?	–
CCN(CC)c1ccc(/C=N/NC(=O)c2c(Cl)c(C)nn2C)cc1	–	–	–	–	–	–
CNC(=O)c1c(C)nn(-c2ccc(F)c(Cl)c2)c1-c1cc(C)on1	–	–	–	–	–	–
N=c1ncn(Cc2ccccc2)c2nc(SCCOc3ccccc3)[nH]c12	–	–	–	–	79µM	–
Cc1cccc(-n2nc3c(c2NC(=O)c2ccc(Br)o2)CSC3)c1	–	–	·	–	40µM	?
O=C1/C(=C/c2cccs2)CCC/C1=C\c1cccs1	5.6µM	?	·	?	–	–
COC(=O)C1Cc2c([nH]c3ccccc23)C2(CCN(Cc3ccccc3)CC2)N1 (stereo not given)	?	–	·	?	45µM	–
O=C(Nc1nc(-c2ccc(F)cc2)cs1)c1cccnc1	–	–	·	–	–	–
COC(=O)c1ccc(CNC(=O)Cn2cnc3c(SC)nc(N)nc32)cc1	·	–	–	?	·	·
COc1ccccc1N1CCN(/N=C/c2c(C)nn(-c3ccccc3)c2C)CC1	28µM	18µM	?	40µM	?	–
Cc1cc(O)c(/C=N/Nc2ccc(Cl)cc2)c(=O)o1	–	–	–	?	8.9µM	79µM
COc1ccc(/C=C/C(=O)Oc2cc(C)[nH]c(=O)c2[N+](=O)[O-])cc1OC	–	–	·	32µM	–	–
CN(C)c1ccc(/C=N\NC(=O)c2csnn2)cc1	–	–	–	–	–[0.0925 µM]	39.8µM
CN(C)C(CNC(=O)c1ccco1)c1cccs1 (stereo not given)	–	–	–	–	–	·
